PubChem BioAssay (NCI)
The panel holds about 83,000 compounds, 20% with a hit somewhere; the sample as a whole holds those more often.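 The endpoint reported here, percent growth, reads 100 for growth as untreated, 0 for no net growth and -100 for all cells dead.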 Active and inactive are the calls of the source. The calls were made as follows: active = growth percent below 10; inactive = the rest.

What was measured:
Assay in all cases: NCI-60 one-dose screen, 48 h (100 = growth as untreated, 0 = no growth, -100 = all killed)
Conditions in all cases: 10 µM unless noted
[1] = system: HCT-15 colon
[2] = system: HT29 colon
[3] = system: SNB-75 CNS
[4] = system: SNB-19 CNS
[5] = system: U251 CNS
[6] = system: PC-3 prostate
[7] = system: SK-MEL-5 melanoma
[8] = system: LOX IMVI melanoma
[9] = system: SK-MEL-28 melanoma
[10] = system: EKVX NSCLC
[11] = system: SN12C renal
[12] = system: UO-31 renal
[13] = system: TK-10 renal
[14] = system: ACHN renal
[15] = system: CAKI-1 renal
[16] = system: A498 renal
[17] = system: CCRF-CEM leukemia
[18] = system: MOLT-4 leukemia
[19] = system: SK-MEL-2 melanoma
[20] = system: UACC-62 melanoma

Measured: growth

Cc1ccccc1N1C(c2ccccc2)=NNC12C=CC(=O)c1c(O)cccc12 (stereo not given)
inactive: [1] 29.5% | [2] 91.7% | [3] 81.7% | [4] 60.8% | [5] 34.9% | [6] 46.7% | [9] 102% | [10] 79.7% | [11] 62.2% | [12] 57.5% | [13] 116% | [14] 81.7% | [15] 96.9% | [16] 76.4% | [17] 119% | [18] 101%
active: [7] -26.3% | [8] 7.11%

O=NN(CC(=O)NNc1ccccc1)CC(=O)NNc1ccccc1
active: [8] 7.04%
inactive: [1] 33.7% | [2] 69.2% | [3] 90.8% | [4] 96.2% | [5] 78.8% | [6] 58.8% | [7] 90.5% | [9] 95.5% | [19] 77.7% | [11] 87% | [12] 22% | [13] 84.3% | [14] 46.4% | [15] 36% | [16] 107% | [17] 30.7% | [18] 42.2%

Fc1[nH]nc2ccc([C@@H]3Nc4ccc5[nH]ncc5c4[C@H]4C5CCC(C5)[C@@H]34)cc12 (stereo not given in full)
inactive: [1] 34.5% | [4] 36.6% | [5] 25.8% | [6] 27.8% | [7] 25.7% | [8] 48.3% | [9] 54.8% | [19] 33.1% | [10] 36.1% | [11] 46.1% | [12] 51.3% | [13] 42.4% | [15] 32.6% | [17] 18% | [18] 21.2%
active: [2] 8.7% | [3] -14.8% | [16] -12.4%

O=C(C(=O)c1cccnc1)c1cccnc1
inactive: [1] 120% | [2] 108% | [3] 107% | [4] 110% | [5] 112% | [6] 107% | [7] 105% | [8] 100% | [9] 135% | [10] 110% | [11] 107% | [12] 105% | [13] 158% | [14] 110% | [16] 55.6% | [17] 120%

O=C1c2ccccc2C(=O)c2c1oc1ccc3ccccc3c21
inactive: [1] 65% | [2] 106% | [3] 93.3% | [4] 90% | [5] 81.1% | [6] 72.3% | [7] 17.3% | [20] 84.2% | [8] 41.9% | [10] 72.6% | [11] 83.2% | [12] 61% | [13] 169% | [14] 79.4% | [15] 90.3% | [16] 88.5% | [17] 94.8% | [18] 104%

COC(=O)C(CCC(=O)CCl)N1C(=O)c2ccccc2C1=O (stereo not given)
active: [8] -44.1% | [17] 5.21%
inactive: [1] 48.1% | [2] 34.3% | [3] 91.5% | [4] 99.9% | [5] 47.1% | [6] 60.3% | [7] 71.3% | [9] 87% | [19] 67.4% | [10] 108% | [11] 69.9% | [12] 48.4% | [13] 54% | [14] 71.2% | [15] 67.9% | [16] 123% | [18] 42.6%

C#CC[C@@H]1C[C@]2(C)[C@H]3CC[C@@H]4[C@H]5C(C(=C)C)CC[C@]5(C(=O)NCCCCN)CC[C@@]4(C)[C@]3(C)CC[C@H]2C(C)(C)[C@H]1OC(C)=O (stereo not given in full)
active: [1] -66.1% | [2] -61.3% | [3] -97.3% | [4] -56.7% | [5] -86.6% | [6] 6.29% | [8] -83.4% | [11] -82.9% | [12] -97.1% | [13] -92.9% | [14] -98.3% | [15] -98.8% | [17] -11% | [18] -21.3%
inactive: [7] 89.9% | [9] 67.9% | [19] 61% | [10] 90.1% | [16] 108%

COc1ccc2[nH]cc(/C=C3\C(=O)Nc4ccccc43)c2c1
inactive: [1] 23.9% | [2] 10.7% | [4] 73% | [5] 38.8% | [6] 45.3% | [7] 39.5% | [8] 21.1% | [19] 12.6% | [10] 49% | [11] 49.5% | [13] 53% | [14] 34.6% | [17] 14%
active: [3] 8.46% | [12] -14.7% | [15] -0.757% | [18] 1.26%

Clc1ncnc2scc(C3COc4ccccc4O3)c12 (stereo not given)
active: [15] -18.7%
inactive: [1] 79.8% | [2] 103% | [3] 65.2% | [4] 100% | [5] 90.4% | [6] 98.8% | [7] 90.4% | [8] 41% | [9] 83.8% | [19] 107% | [11] 86.6% | [12] 59.5% | [13] 110% | [14] 96.2% | [16] 97% | [17] 22.3% | [18] 74.7%

COc1cc2c(cc1C)NC(=O)/C2=C\c1c[nH]c2ccccc12
inactive: [1] 58.4% | [2] 35.4% | [3] 37.9% | [4] 84.7% | [5] 61.5% | [6] 53.3% | [7] 73.8% | [8] 44.9% | [19] 76.4% | [10] 74.5% | [11] 67.8% | [12] 27.6% | [13] 83.7% | [14] 61.8% | [15] 10.6% | [16] 78.5% | [17] 53.6% | [18] 24.4%

Cc1ccc2cc3c(NC(=O)c4cccnc4)nn(C)c3nc2c1
inactive: [1] 91.6% | [2] 75.8% | [3] 73.8% | [4] 82.6% | [5] 85.2% | [6] 62.5% | [7] 83.1% | [8] 92.4% | [9] 96% | [11] 101% | [12] 78.6% | [13] 103% | [14] 89% | [15] 85.7% | [16] 91.7% | [17] 72.2% | [18] 94.3%

COc1cc(NC(C)CCCN)c2ncccc2c1Sc1ccc(Cl)cc1 (stereo not given)
active: [2] -46.4% | [8] -62.4%
inactive: [1] 39.3% | [3] 48.7% | [4] 78.3% | [5] 39.3% | [6] 47.1% | [7] 67.3% | [9] 93.3% | [19] 102% | [10] 71.9% | [11] 64.9% | [12] 40.1% | [13] 78.6% | [14] 74.8% | [15] 50.2% | [16] 55.9% | [17] 44.7% | [18] 31.7%

O=C(c1ccccc1)N(CCCCl)C(=O)N(CCCCl)C(=O)c1ccccc1
inactive: [1] 94.6% | [2] 82.1% | [3] 104% | [4] 97.4% | [5] 88.5% | [6] 72.1% | [7] 89.6% | [8] 90% | [9] 133% | [10] 81% | [11] 94.6% | [12] 73.4% | [13] 96.8% | [14] 90.9% | [15] 74.9% | [16] 79.5% | [17] 99.7% | [18] 84.4%

COc1cc(C2CC(c3ccc(Nc4ccnc5cc(Cl)ccc45)cc3)=NN2c2ccccc2)cc(OC)c1OC (stereo not given)
inactive: [1] 45.5% | [2] 44.2% | [3] 72.6% | [4] 79.7% | [5] 60.5% | [6] 60.8% | [7] 49.5% | [8] 58.7% | [9] 79.1% | [11] 76.3% | [12] 57.8% | [13] 89.8% | [14] 77.1% | [15] 48.2% | [16] 61% | [17] 47.5% | [18] 62.3%

CCCCN(CCCC)CCC(O)c1cc2ccc(C(F)(F)F)cc2c2cc(C(F)(F)F)ccc12 (stereo not given)
active: [2] 8.42% | [8] -58.4%
inactive: [1] 27.3% | [3] 60.9% | [4] 72.6% | [5] 45.2% | [6] 35.6% | [7] 38.9% | [9] 77.2% | [10] 70% | [11] 46.9% | [12] 19.6% | [13] 74.4% | [14] 49.9% | [15] 38.6% | [16] 56.4% | [17] 36.2% | [18] 28.7%

CC[C@H](Nc1nc(N)nc(N)c1Cl)c1nc2cccc(NCc3ccc(C(=O)NO)cc3)c2c(=O)n1-c1ccccc1
active: [2] 6.69% | [3] -3.96% | [4] 7.79% | [5] -65.6% | [6] -57.2% | [7] -26.3% | [20] -56.8% | [8] -86.2% | [13] -1.39% | [14] 3.82% | [16] -12.7% | [17] 7.44% | [18] 0.294%
inactive: [1] 40.9% | [10] 42% | [11] 10% | [12] 20.6% | [15] 39.6%

Cc1cc(O)c(C2=NN(c3ccc(S(N)(=O)=O)cc3)C(c3ccc(Cl)cc3)C2)c(C)c1Cl (stereo not given)
inactive: [1] 65.2% | [2] 55.1% | [3] 67.4% | [4] 89.8% | [5] 70% | [6] 12.1% | [7] 81.7% | [8] 52.4% | [9] 76.3% | [10] 49.7% | [11] 36.1% | [12] 66.6% | [13] 80% | [14] 58.7% | [16] 87.2% | [17] 11.6% | [18] 14.3%

CCCCCc1c(C)[nH]c(/C=C2\N=C(c3ccc[nH]3)C=C2CC)c1C
active: [1] -83.5% | [2] -86.9% | [3] -81.4% | [4] -95.4% | [5] -95.3% | [6] -89.3% | [7] -96.5% | [8] -90.7% | [9] -97.4% | [10] -90.3% | [11] -89.9% | [12] -85.8% | [13] -88.9% | [15] -82.1% | [16] -90.8% | [17] -58.3% | [18] -58.8%
